The entries come from a sample that favours hits as a whole.
Dicer processing: inhibitors of human Dicer processing of pre-microRNA. AID 1347074. cat-ELCCA pre-miR-21 Dicer processing, chemiluminescence; hits give high values. z-score at 25 µM. 6% of 47,000 active; in the data active = z-score above about 3, passing the limit was not always enough;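 note: higher signal means more uncleaved substrate so more Dicer inhibition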
Target sequence (Q9UPY3 whole entry, looked up): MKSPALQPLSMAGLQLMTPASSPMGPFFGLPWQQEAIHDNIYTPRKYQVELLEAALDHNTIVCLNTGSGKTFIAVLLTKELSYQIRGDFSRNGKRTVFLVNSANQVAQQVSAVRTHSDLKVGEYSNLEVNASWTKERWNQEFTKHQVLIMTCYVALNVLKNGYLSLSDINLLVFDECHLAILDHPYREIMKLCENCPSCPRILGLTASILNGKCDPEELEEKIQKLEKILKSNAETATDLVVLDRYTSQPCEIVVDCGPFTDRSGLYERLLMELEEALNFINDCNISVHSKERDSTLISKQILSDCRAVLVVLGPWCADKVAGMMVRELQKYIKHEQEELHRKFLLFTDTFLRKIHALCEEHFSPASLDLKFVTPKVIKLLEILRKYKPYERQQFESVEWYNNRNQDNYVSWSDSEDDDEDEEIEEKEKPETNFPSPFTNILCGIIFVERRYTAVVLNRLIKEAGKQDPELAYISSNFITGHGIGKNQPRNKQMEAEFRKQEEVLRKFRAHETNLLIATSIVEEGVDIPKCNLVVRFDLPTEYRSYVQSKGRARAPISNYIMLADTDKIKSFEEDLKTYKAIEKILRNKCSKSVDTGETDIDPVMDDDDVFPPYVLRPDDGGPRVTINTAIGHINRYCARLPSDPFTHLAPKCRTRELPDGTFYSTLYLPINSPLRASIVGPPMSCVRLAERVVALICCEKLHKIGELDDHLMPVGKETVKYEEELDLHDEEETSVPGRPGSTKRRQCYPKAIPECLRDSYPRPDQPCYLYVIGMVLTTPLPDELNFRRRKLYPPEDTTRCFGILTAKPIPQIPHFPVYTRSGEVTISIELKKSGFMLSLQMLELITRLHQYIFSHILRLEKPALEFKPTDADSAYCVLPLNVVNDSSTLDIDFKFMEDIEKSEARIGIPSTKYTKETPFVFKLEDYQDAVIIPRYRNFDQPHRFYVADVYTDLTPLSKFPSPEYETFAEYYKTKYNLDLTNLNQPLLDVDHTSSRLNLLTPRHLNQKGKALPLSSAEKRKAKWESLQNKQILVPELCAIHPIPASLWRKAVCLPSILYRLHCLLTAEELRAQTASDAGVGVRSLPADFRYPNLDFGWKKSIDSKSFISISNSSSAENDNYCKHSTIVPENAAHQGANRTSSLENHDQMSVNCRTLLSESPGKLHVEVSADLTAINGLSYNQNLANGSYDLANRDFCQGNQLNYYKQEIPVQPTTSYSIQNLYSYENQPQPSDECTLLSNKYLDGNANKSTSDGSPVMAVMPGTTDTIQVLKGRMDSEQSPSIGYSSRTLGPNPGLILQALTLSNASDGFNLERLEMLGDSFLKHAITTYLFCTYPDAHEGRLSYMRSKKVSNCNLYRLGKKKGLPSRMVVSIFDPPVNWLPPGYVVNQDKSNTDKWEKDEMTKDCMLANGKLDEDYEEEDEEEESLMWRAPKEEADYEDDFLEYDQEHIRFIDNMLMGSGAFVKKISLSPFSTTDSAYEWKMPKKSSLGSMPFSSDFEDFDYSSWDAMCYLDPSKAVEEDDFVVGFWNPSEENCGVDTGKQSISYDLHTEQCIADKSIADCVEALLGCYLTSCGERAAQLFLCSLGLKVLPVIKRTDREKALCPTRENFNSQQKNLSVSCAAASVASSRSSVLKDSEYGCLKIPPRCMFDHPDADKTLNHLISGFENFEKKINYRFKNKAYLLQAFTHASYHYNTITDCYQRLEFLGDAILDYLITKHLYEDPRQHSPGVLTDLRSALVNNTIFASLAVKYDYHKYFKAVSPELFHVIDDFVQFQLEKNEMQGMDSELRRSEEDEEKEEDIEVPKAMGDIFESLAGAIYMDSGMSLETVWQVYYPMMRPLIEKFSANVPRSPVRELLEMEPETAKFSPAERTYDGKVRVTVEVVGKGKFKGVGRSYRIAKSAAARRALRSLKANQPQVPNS
Of the large screens only hits and unclear results are named; the others gave an inactive call.

Cc1ccccc1CN1C(=O)C(O)(CC(=O)c2cccs2)c2cc(Cl)ccc21 (stereo not given)	Dicer processing 5.3
COc1ccc(CN2CCN(Cc3cc(OC)ccc3O)CC2)cc1	none
COc1cc(C2C(C#N)=C(N)Oc3n[nH]c(C)c32)ccc1OCc1ccccc1 (stereo not given)	none
COc1ccc(Br)c(C(=O)c2nnn3c2nc(N)c2c(Cl)cccc23)c1	none
CCOC(=O)c1c(NC(=O)COc2ccccc2Br)sc2c1CCC2	none
COc1ccccc1Nc1nc(-c2c(C)nc3ccccn23)cs1	none
CCCCOC(=O)C1=C(C)NC2=C(C(=O)CC(C)(C)C2)C1c1ccc(OC)c(OC)c1 (stereo not given)	none
COc1ccc(CCNS(=O)(=O)c2ccc(-c3csc(C)n3)s2)cc1OC	none
COc1ccc(C2CC(=O)C3=C(C2)NC(C)=C(C(=O)OC(C)C)C3c2ccc(N(C)C)cc2)cc1 (stereo not given)	Dicer processing 3.8
CCOC(=O)CCCCCN1C(=O)c2cccc3cccc(c23)C1=O	none
CCOc1ccccc1CNc1nc2ccccc2n1CCN(CC)CC	Dicer processing 5.3
COc1ccc2c(c1)c(=O)oc1c(C)c(OCC(=O)OC(C)C)ccc12	none
CCOC(=O)c1c(Sc2ccccc2)cnn1C(=O)Nc1cccc(Cl)c1	none
O=C(O)c1ccccc1SC1CC(=O)N(c2ccccc2Cl)C1=O (stereo not given)	none
CC(C)c1nnc(NC(=O)C2c3ccccc3Oc3ccccc32)s1	none
C=CCOc1c(Cl)cc(C2C(C#N)=C(N)Oc3cc(O)ccc32)cc1OC (stereo not given)	none
O=C1CC(c2ccc(O)cc2)Oc2cc(O)ccc21 (stereo not given)	Dicer processing 4.8
C=CCn1c(SCc2n[nH]c(=S)n2C)nnc1-c1ccccc1	none
Nc1nc(-c2cccnc2)nn1C(=O)c1ccccc1	none
CCOC(=O)C1=NN(c2ccccc2)C2(C(=O)c3ccccc3C2=O)C1c1ccc(Cl)cc1 (stereo not given)	none
O=C(CN1c2ccccc2Sc2ccccc21)NNC(=S)Nc1ccccc1	Dicer processing 5.2
O=C(CSc1nnc2ccccn12)Nc1cccc(-c2nc3ccccc3s2)c1	none
C#CC(C)(C)NC(=O)Nc1ccccc1	none
Cc1cc(Br)ccc1S(=O)(=O)Nc1ccnn1C	none
COC(=O)c1ccc(-c2nc(-c3cc(C)nc4ccccc34)no2)cc1	none
Cc1cc(C(=O)Nc2ccc(F)cc2)c(C)o1	none
COCCOC(=O)C1=C(C)NC2=C(C(=O)CC(c3cccs3)C2)C1c1ccc(OC(C)=O)cc1 (stereo not given)	none
Cc1c(Cc2ccccc2)c(-n2ccnc2C)n2c(nc3ccccc32)c1C#N	none
CCOC(=O)/C(=N\Nc1cccc(C)c1)c1csc(N)n1	Dicer processing 4
CSc1n[nH]c(NS(=O)(=O)c2ccccc2Cl)c1-c1ccccn1	none
CC(C)c1cc(Br)c(NC(=O)NCc2ccc3c(c2)OCO3)c(Br)c1	none
CCOC(=O)c1cnc(NNC(C)=O)nc1C(F)(F)F	Dicer processing 3.07
O=C(Nc1ccncc1)C1c2ccccc2Oc2ccccc21	none
CC1=C(C(=O)OCc2ccccc2)C(c2ccc(OCc3ccccc3)cc2)n2ncnc2N1 (stereo not given)	Dicer processing 3.1
O=C(Nc1ccc2ccccc2n1)c1ccc(Cl)cc1	none
Cc1cc(C(=O)N=S(C)(=O)c2cccs2)no1 (stereo not given)	none
N#Cc1sccc1COc1ccc(Cl)cc1	none
O=C(Nc1ccc(C2CCCCC2)cc1)C(=S)NCc1ccccc1	none
Cn1c(-c2ccccc2)cnc1NCc1ccc(Br)cc1	none
Cc1ccc(S(=O)(=O)Nc2ccnn2C)cc1	none
Cc1nn(C)cc1CNC(=O)c1cc2n(n1)C(C(F)(F)F)CC(c1ccc3c(c1)OCO3)N2 (stereo not given)	none
C=CCNC(=S)NNC(=O)c1oc2nc(-c3ccc(Cl)cc3)cc(-c3ccccc3)c2c1N	none
CCCC(=O)Nc1sc2c(c1C(=O)OC)CCC2	none
N#Cc1cc(Cl)c(NC(=O)C(F)(F)F)c(Cl)c1	none
CS/C(N)=N/N=C/c1ccc(Cl)cc1	none
Cc1cc2n(n1)C(c1ccc(Cl)cc1)Nc1c(C)cccc1-2 (stereo not given)	Dicer processing 3.8
CN(C)c1ccc(/C=C(\C#N)c2ccc([N+](=O)[O-])cc2)cc1[N+](=O)[O-]	none
CC1=C(C(=O)OCCOc2ccccc2)C(c2ccc(O)cc2)C2=C(CC(c3ccccc3)CC2=O)N1 (stereo not given)	none
O=C(Nc1ccc(Cl)cc1)Nc1ccc(Br)c2cccnc12	none
CN(C)/C=C/C(=O)c1csc2ccccc12	Dicer processing 3.53
Cc1ccc(S(=O)(=O)Nc2nc3n(n2)C(c2ccccc2)C=C(c2ccccc2)N3)cc1 (stereo not given)	none
Cc1ccc(C)c(NS(=O)(=O)c2ccc3c4c(cccc24)C(=O)S3)c1	Dicer processing 3.73
COc1nc2c(c(-c3ccc4ccccc4c3)c1C#N)CCc1ccccc1-2	none
Cc1ccc2c(c1)C(C)(c1ccccc1)CC(C)(C)N2C(=O)CSc1nncn1C (stereo not given)	Dicer processing 5.6
CCc1ccnc(NC(=O)Nc2ccc(C)c(Cl)c2)c1	none
CCOC(=O)C1=C(C)N(c2ccccc2)C(=O)C1	none
COCCOC(=O)c1c(C)oc2cc(Br)c(OCc3ccc(F)cc3)cc12	none
COC(=O)Cc1ccc(N2C(=O)c3cccnc3C2=O)cc1	none
CCN(CCS(=O)(=O)c1ccccc1)S(=O)(=O)c1ccc(C)cc1	Dicer processing 4.45
Cn1ncc2c(N/N=C/c3ccccc3)ncnc21	none
CCSc1nc(N2CCCC2)c2c(c1C#N)CC(C)(C)OC2	none
CCCOc1ccc(C2C(C(=O)OCCOC)=C(C)N=C3SCCC(=O)N32)cc1 (stereo not given)	none
COCc1cc(C)nc2sc(C(=O)N3CCCC3)c(N)c12	Dicer processing 3.92
CC(NS(=O)(=O)c1ccc(N)cc1)C(=O)O (stereo not given)	none
O=C1c2c(O)ccc(O)c2C(=O)c2c(NCCNCCO)ccc(NCCNCCO)c21	Dicer processing 20.8
Cc1ccc(C)n1-c1ccc(N)cc1	none
CSc1nc2cc(C3CC3)nn2c(N)c1S(=O)(=O)c1ccc(Cl)cc1	none
O=c1nc(Nc2ccccc2)oc2ccccc12	Dicer processing 3.75
Cc1ccc(/C(C#N)=C2C=C/C(=N\O)C(Cl)=C\2Cl)cc1	none
CSc1nc(N/C=C(/C#N)C(=O)C2CC2)nc(N(C)C)n1	none
O=C(O)C1C2C=CC(C2)C1C(=O)NCc1ccccn1 (stereo not given)	none
O=C(CC1(O)C(=O)N(Cc2ccccc2)c2ccccc21)c1ccc(Cl)cc1 (stereo not given)	Dicer processing 3
O=C(Nc1c(-c2ccccc2)c2cc(Br)ccc2[nH]c1=O)c1ccccc1Cl	none
Nc1nc(-c2ccc(Br)cc2)cc(C(F)(F)F)n1	none
CN(C)Cc1ccc(CSCCNC(=O)Nc2ccc(OCc3ccccc3)cc2)o1	none
O=C1CC(NCCc2c[nH]c3ccccc23)C(=O)N1c1cccc(Cl)c1 (stereo not given)	none
COc1cccc(-c2cnc(NCc3cc(Br)ccc3F)n2C)c1	none
COc1ccc(C(=O)c2oc3ccc(Cl)cc3c2N)cc1	none
O=C(Cn1nc(C(F)F)cc1C1CC1)N1CCCC1	Dicer processing 3.06
O=C1CCC(=O)N1CN(Cc1cccs1)CN1C(=O)CCC1=O	none
CSC1=N/C(=C/c2ccco2)C(=O)N1	none
O=C(Oc1ccc(Cl)cc1)c1ccc2nsnc2c1	none

Screening results from PubChem.
